Screening data (PubChem)
Hits are enriched below; roughly 3.9% of the tested compounds scored in any of these assays.
Anthrax LF inh2: Bacillus anthracis LF protease inhibitors, primary screen, biochemical, multiplex microsphere, MLPCN library; 0.12% of 360,000 active; inhibition, % at 10 µM; multiplex microsphere protease cleavage assay; Lethal factor (Bacillus anthracis), P15917; further: plate controls were buffer without enzyme for full effect and enzyme alone for no effect
Target sequence (P15917 whole entry, looked up): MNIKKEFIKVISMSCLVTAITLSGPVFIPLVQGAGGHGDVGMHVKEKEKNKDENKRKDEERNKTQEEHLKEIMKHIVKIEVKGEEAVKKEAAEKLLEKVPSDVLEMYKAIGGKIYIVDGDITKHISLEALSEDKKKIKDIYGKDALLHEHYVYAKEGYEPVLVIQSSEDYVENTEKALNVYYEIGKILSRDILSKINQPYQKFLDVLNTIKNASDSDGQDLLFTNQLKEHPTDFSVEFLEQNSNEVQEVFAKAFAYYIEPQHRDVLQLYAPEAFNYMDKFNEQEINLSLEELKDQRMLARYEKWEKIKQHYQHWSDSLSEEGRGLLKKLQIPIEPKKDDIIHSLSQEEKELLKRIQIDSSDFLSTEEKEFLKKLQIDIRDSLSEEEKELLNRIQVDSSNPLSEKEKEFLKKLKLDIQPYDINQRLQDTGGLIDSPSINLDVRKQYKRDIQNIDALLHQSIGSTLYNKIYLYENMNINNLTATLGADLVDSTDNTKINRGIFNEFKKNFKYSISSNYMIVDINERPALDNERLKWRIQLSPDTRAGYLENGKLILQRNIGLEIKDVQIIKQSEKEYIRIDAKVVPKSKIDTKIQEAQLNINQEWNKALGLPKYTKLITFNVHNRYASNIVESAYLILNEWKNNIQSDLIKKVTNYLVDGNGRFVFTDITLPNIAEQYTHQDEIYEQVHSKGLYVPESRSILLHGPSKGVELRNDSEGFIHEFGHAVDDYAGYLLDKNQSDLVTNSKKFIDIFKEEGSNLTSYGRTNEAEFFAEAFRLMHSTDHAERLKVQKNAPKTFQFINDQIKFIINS
CCHF vOTU inh: CCHFV vOTU protease inhibitors, primary screen, biochemical, Pep-AMC substrate, fluorescence. 0.55% of 370,000 active. AID 651958, 2012. inhibition, % at 11.5 µM. Crimean-Congo hemorrhagic fever virus L polyprotein viral ovarian tumor (vOTU) protease …; in the data active means inhibition above about 30%; further: 0% = vehicle wells with enzyme and 100% = no enzyme wells
3CLpro inhibitor: SARS-CoV 3CLpro protease inhibitors, primary screen, biochemical, quenched FRET. recombinant SARS-CoV 3CLpro, quenched FRET peptide cleavage. AID 1706, 2009. Replicase polyprotein 1ab (Severe acute respiratory syndrome coronavirus), P0C6X7. inhibition, % at 6 µM. 0.14% of 290,000 active; in the data active means inhibition above about 12%
Autofluor counter: flagged as autofluorescent in microsphere protease counterscreen. compound autofluorescence counterscreen, microsphere flow cytometry; active compounds read high. fluorescence intensity (concentration not given with the values). 3.1% of 360,000 active. AID 624483; in the data active means fluorescence intensity above about 16000; inconclusive means no clear call, values can overlap the other calls
BoNT-A LC inh2: BoNT/A light chain protease inhibitors, primary screen, biochemical, flow cytometry, MLPCN library. multiplex microsphere protease substrate cleavage. 0.17% of 360,000 active. AID 588499, 2011. inhibition, % at 10 µM. Botulinum neurotoxin type A light chain protease (Clostridium botulinum A str. ATCC 3502); further: plate controls were buffer without enzyme for full effect and enzyme alone for no effect
BoNT-F LC inh: BoNT/F light chain protease inhibitors, primary screen, biochemical, flow cytometry, MLPCN library; Multiplex microsphere protease cleavage assay; 0.22% of 360,000 active; inhibition, % at 10 µM; Botulinum neurotoxin type F light chain protease (Clostridium botulinum); AID 588497, 2011; in the data active means inhibition above about 35%, passing the limit was not always enough; inconclusive means no clear call, values can overlap the other calls; further: plate controls were buffer without enzyme for full effect and enzyme alone for no effect
Numbers without * were called inactive. Unless noted, no stated cut-off is given here; in the data, active means inhibition above about 30%; inconclusive means no clear call, values can overlap the other calls; inactive means below that.

Screening Cn1c(SCCOc2ccccc2Cl)nnc1-c1ccncc1 returned Anthrax LF inh2 1, CCHF vOTU inh -14, 3CLpro inhibitor 4, Autofluor counter 10205, BoNT-A LC inh2 0 and BoNT-F LC inh 3.
Screening CC(=O)c1c(C)[nH]c(C(=O)Nc2cccnc2)c1C returned Anthrax LF inh2 -9, CCHF vOTU inh 6, 3CLpro inhibitor 3, Autofluor counter 19908*, BoNT-A LC inh2 inconclusive and BoNT-F LC inh -2.
Cn1c(=O)c2c(nc(NCc3ccc4c(c3)OCO4)n2Cc2ccccc2Cl)n(C)c1=O was read as Anthrax LF inh2 -1, CCHF vOTU inh -1, 3CLpro inhibitor 1, Autofluor counter 17237*, BoNT-A LC inh2 -3 and BoNT-F LC inh -7.
CCNS(=O)(=O)c1ccc(NC(=O)Cn2nc(C(F)(F)F)cc2C)cc1 was read as Anthrax LF inh2 0, CCHF vOTU inh 9, 3CLpro inhibitor 0, Autofluor counter 2854, BoNT-A LC inh2 0 and BoNT-F LC inh -6.
For CN1C/C(=C\c2ccc(N3CCOCC3)cc2)C(=O)/C(=C/c2ccc(N3CCOCC3)cc2)C1 the results were Anthrax LF inh2 33*, CCHF vOTU inh -15, 3CLpro inhibitor 2, Autofluor counter 9043, BoNT-A LC inh2 34* and BoNT-F LC inh 7.
Screening CC(C)C(NC=C1C(=O)OC(C)(C)OC1=O)C(=O)O (stereo unspecified) returned Anthrax LF inh2 -2, CCHF vOTU inh -1, 3CLpro inhibitor -5, Autofluor counter 16608*, BoNT-A LC inh2 inconclusive and BoNT-F LC inh -5.
CN(C(=O)CN1CCC(NC(=O)C2CCCCC2)CC1)C1CCCCC1 was read as Anthrax LF inh2 -3, CCHF vOTU inh 1, 3CLpro inhibitor -4, Autofluor counter 23953*, BoNT-A LC inh2 -2 and BoNT-F LC inh -4.
For CC(C)(C)OC(=O)N1CCC(c2ccc[nH]2)(c2c[nH]c3ccccc23)CC1 the results were CCHF vOTU inh 16.
`CCCC(=O)N1CCC[C@]2(CC[C@@H](CCC(=O)N(CC)CC)O2)C1` gave CCHF vOTU inh 6.
For Cc1ccc(S(=O)(=O)NCCN=C(CN2CCCC2)NS(=O)(=O)c2ccc(C)cc2)cc1 the results were Anthrax LF inh2 -8, CCHF vOTU inh 0, 3CLpro inhibitor 2, Autofluor counter 24857*, BoNT-A LC inh2 inconclusive and BoNT-F LC inh -5.
Screening CCCCSc1nc2c(cc1C#N)CCC2 returned Anthrax LF inh2 -1, CCHF vOTU inh -3, 3CLpro inhibitor -2, Autofluor counter 20908*, BoNT-A LC inh2 -1 and BoNT-F LC inh -3.
Cc1cc(C)c2c(=O)n(-c3ccccc3)[nH]c2n1 was read as Anthrax LF inh2 -8, CCHF vOTU inh 13, 3CLpro inhibitor 3, Autofluor counter 8630, BoNT-A LC inh2 1 and BoNT-F LC inh -2.
For CCN1CCCCC(NC(=O)c2ccccc2OC)C1=O (stereo unspecified) the results were CCHF vOTU inh 0.
C=CCN1C(=O)[C@@H](CC(=O)NCCCCc2ccccc2)[C@]2(C(=O)OC)CCCCC=C12 was read as CCHF vOTU inh 3.
`O=C(Nc1ccccc1)c1cccnc1N1CCCC1` gave Anthrax LF inh2 -5, CCHF vOTU inh -5, 3CLpro inhibitor 5, Autofluor counter 17182*, BoNT-A LC inh2 inconclusive and BoNT-F LC inh -7.
`CN(Cc1ccccc1)C(=O)OCc1cn(Cc2cc(F)ccc2F)nn1` gave CCHF vOTU inh 1.
CC1(Cc2ccc3c(c2)OCO3)C(=O)Nc2ccc(-c3cccc(C(F)(F)F)c3)cc21 (stereo unspecified) was read as Anthrax LF inh2 -3, CCHF vOTU inh -2, Autofluor counter 3503, BoNT-A LC inh2 0 and BoNT-F LC inh -5.
`COCCNC(=O)c1cc2cc(Br)cc(OC)c2oc1=O` gave Anthrax LF inh2 1, CCHF vOTU inh 7, 3CLpro inhibitor 1, Autofluor counter 21622*, BoNT-A LC inh2 inconclusive and BoNT-F LC inh -4.
For COC(=O)C1CN(Cc2cn(Cc3ccc(OC)cc3)nn2)CCS(=O)(=O)N1Cc1ccc(Cl)cc1 (stereo unspecified) the results were CCHF vOTU inh -3.
Screening CC1=CC(C)(C)Nc2ccc(OS(=O)(=O)c3ccc(C)cc3)cc21 returned Anthrax LF inh2 0, CCHF vOTU inh 6, 3CLpro inhibitor 6, Autofluor counter 17799*, BoNT-A LC inh2 5 and BoNT-F LC inh 4.
O=C(CSc1nnc(-c2ccccc2)n1-c1ccccc1)Nc1cccc2ccccc12 was read as CCHF vOTU inh 2.
Screening Cc1ccc2[nH]cc(CCNC(=O)Nc3ccccc3)c2c1 returned Anthrax LF inh2 0, CCHF vOTU inh 18, 3CLpro inhibitor 6, Autofluor counter 21739*, BoNT-A LC inh2 -3 and BoNT-F LC inh -7.
`O=C(Nc1nccs1)c1nc(-c2ccccc2)n(-c2ccccc2)n1` gave Anthrax LF inh2 7, CCHF vOTU inh 4, 3CLpro inhibitor -7, Autofluor counter 9416, BoNT-A LC inh2 1 and BoNT-F LC inh 13.
`O=C(Nc1ccc(Cl)cc1)N1CCSc2ccccc21` gave Anthrax LF inh2 0, CCHF vOTU inh 0, 3CLpro inhibitor 3, Autofluor counter 23243*, BoNT-A LC inh2 1 and BoNT-F LC inh -1.
`CSc1ccccc1NC(=O)Nc1cccc(Cl)c1` gave Anthrax LF inh2 -2, CCHF vOTU inh -1, 3CLpro inhibitor 3, Autofluor counter 23180*, BoNT-A LC inh2 0 and BoNT-F LC inh 0.
`Cc1ccc(N=C2SC(C(=O)Nc3ccc(OC(F)(F)F)cc3)C(N)=C2C(=O)Nc2c(C)cc(C)cc2C)cc1` (stereo unspecified) gave Anthrax LF inh2 -1, CCHF vOTU inh 30*, 3CLpro inhibitor 9, Autofluor counter 2155, BoNT-A LC inh2 0 and BoNT-F LC inh -4.
COC(=O)[C@H]1C[C@@]2(n3ccc4ccccc43)c3ccccc3N[C@H]2N1 was read as CCHF vOTU inh 0.
`COc1cccc(CNc2ccc(N3CCC(C)CC3)cc2)c1OC` gave Anthrax LF inh2 -4, CCHF vOTU inh 17, 3CLpro inhibitor 2, Autofluor counter 19533*, BoNT-A LC inh2 3 and BoNT-F LC inh -5.
`COc1cc2nc(CC(C)C)n(NC(=O)c3ccccc3)c(=O)c2cc1OC` gave Anthrax LF inh2 1, CCHF vOTU inh -11, 3CLpro inhibitor 1, Autofluor counter 22766*, BoNT-A LC inh2 inconclusive and BoNT-F LC inh 3.
For CCc1nnc(NS(=O)(=O)c2ccc(NS(=O)(=O)c3ccccc3[N+](=O)[O-])cc2)s1 the results were Anthrax LF inh2 4, CCHF vOTU inh -3, 3CLpro inhibitor -1, Autofluor counter 3608, BoNT-A LC inh2 0 and BoNT-F LC inh 18.
COC(=O)C1CN(Cc2cn(Cc3ccc(F)cc3)nn2)CCS(=O)(=O)N1Cc1ccc(F)cc1 (stereo unspecified) was read as CCHF vOTU inh 26.
